Data on 97 molecules can be found in PubChem BioAssay AID652104 (National Center for Advancing Translational Sciences (NCATS), 2013).

In all, about 410,000 compounds went through this assay and about 7,200 (1.8%) were called active. A call without a number means that no potency is given here. Inconclusive results (about 7%) are left out. Calls follow the shape of the dose curve; as a rule, active = well fitted activation curve with a large enough effect; inconclusive = small, poorly fitted or top-dose-only effect, or another doubt; inactive = no such curve, though single readings can be large or run the other way. The full list was thinned out, with actives kept by preference.
Potency is read from the fitted curve at half-maximal effect.

A short description of this assay: qHTS of TDP-43 Inhibitors. Also: nearly all actives have a fitted effect of over 50% in size. The settings on record: TDP-43 expressing yeast growth rescue, BacTiter-Glo, 24 h; series mostly up to 46.1 µM. The method, boiled down: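 Yeast cells expressing TDP-43 under galactose induction are exposed to compounds for 24 hr at 30 deg C. BacTiter-Glo luminescence measures growth, so protective compounds score as activators.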
Consider `Cc1cccc(C(=O)Nc2ccc(-c3nc4ncccc4o3)cc2C)c1`, for which the Potency result was “inactive”.
On to `CN(Cc1ccccc1)C(=O)c1cn(C)c2ccc(S(=O)(=O)N(C)C3CCCCC3)cc2c1=O`, for which the Potency result is “inactive”.
As to `Cn1c(=O)c2c(n3c4ccccc4nc13)NC(=O)CC2c1cccc(Cl)c1` (configuration not stated), the Potency result was “inactive”.
Still for that read-out and setting: the result for `CCCCOC(=O)/C(C#N)=C/c1ccc(-c2cccc(C(F)(F)F)c2)o1` reads “inactive”; that for `CCOc1ccccc1NC(=O)c1ccc2c(c1)CCN2S(=O)(=O)c1ccc(C)cc1`, “inactive”; that for `O=C(CSc1ccc(-c2ccccn2)nn1)Nc1ccccc1`, 28.2 µM (active).
On to `NC(=O)c1sc2nc3c(c(-c4ccccc4)c2c1N)CCC3`, for which the Potency was 28.2 µM (active).
With `CC(CNC(=O)c1nnc(Cc2cccc(F)c2)o1)c1ccccc1` (configuration not stated), the Potency was 15.8 µM (active).
Same read-out and setting: then `Cc1cccn2c(=O)c(C(=O)NC(C)c3ccccc3)cnc12` (configuration not stated), with “inactive”; and `Cc1cn(C)c(CC(=O)NCc2ccc(Cl)cc2)c1C(=O)O`, with “inactive”; and `CCCCOc1ccc(CN2C(=O)C(=O)c3cc(Br)cc(C)c32)cc1OC`, with “inactive”.
On the same count and under the same terms, the result for `CCOC(=O)C1=C(c2ccccc2)Nc2ncnn2C1c1ccc(Cl)cc1` (configuration not stated) reads “inactive”; that for `CC(C)CC(=O)N/C(N)=N/c1nc2ccccc2s1`, 15.8 µM (active).
Turning to `COc1cccc(C2=CC(=O)C[C@H](c3ccc(OC)c(OC)c3)C2)c1`, the Potency was 15.8 µM (active).
On the same count and under the same terms, then `Cc1ccc(OCCSc2nc(-c3cccs3)nc3cc(=O)[nH]n23)cc1Cl`, with “inactive”; and `C=CCSc1nnc(Cn2c(=O)sc3ccccc32)n1C`, with “inactive”.
On the same count and under the same terms, then `COCOCCn1cc(CN2CCS(=O)(=O)N(Cc3ccc(-c4ccc(OC)cc4)cc3)C(CC(C)C)C2=O)nn1` (configuration not stated), with “inactive”; and `Cc1ccccc1NC(=O)CSC(=O)c1ccccc1`, with 14.1 µM (active); and `Cc1c(CNC(C)c2ccccc2)c(C(=O)O)c(C)n1Cc1c(F)cccc1Cl` (configuration not stated), with “inactive”.
For `CC(=O)OC1=C(C(C)=O)N(Cc2ccccc2)S(=O)(=O)c2ccccc21`, the Potency is 35.5 µM (active).
For the molecule `CCOC(=O)C1CCN(c2ncnc3c2c(-c2ccccc2)cn3-c2cccc(C)c2)CC1`, the Potency result was “inactive”.
Take `COc1ccc(-c2cc(-c3nc(-c4cc(OC)c(OC)c(OC)c4)no3)[nH]n2)c(OC)c1`: the Potency entry was “inactive”.
For the molecule `COc1ccc(CC(=O)Nc2nnc3n2CCS3)cc1OC`, the Potency entry is “inactive”.
Turning to `COc1ccc(-n2c(SC)nc3sc4c(c3c2=O)CCN(C(C)=O)C4)cc1`, the Potency result is “inactive”.
On to `N#C/C(=C\c1ccccc1F)c1nc2ccccc2c(=O)[nH]1`, for which the Potency result was “inactive”.
On the same count and under the same terms, the result for `CCc1ccccc1N(C)C(=O)C1CCCN(c2ncnc3onc(-c4ccc(F)cc4)c23)C1` (configuration not stated) reads “inactive”; that for `O=C(CSc1ccc(-c2ccc(F)cc2)nn1)Nc1ccc2c(c1)OCCO2`, “inactive”; that for `CCN(CC)c1ccc(NC(=O)CN2C(=O)c3cccnc3Oc3ccc(Cl)cc32)c(C)c1`, “inactive”.
On the same count and under the same terms, then `COC(=O)c1ccc(Sc2ccc(F)cc2)c(N)c1`, with “inactive”; and `Cc1c(C(N)=O)sc2ncn(CCOc3ccccc3)c(=O)c12`, with “inactive”.
As for `Cc1ccc(NC(=O)COc2ccc(-n3ccnc3)cc2)cc1Cl`, the Potency entry is “inactive”.
Same read-out and setting: the result for `COc1ccc(-c2csc(-c3cccs3)n2)cc1OC` reads 11.2 µM (active).
Same read-out and setting: then `O=S(=O)(NCCc1ccccc1)c1ccccc1`, with “inactive”.
Take `CCOc1ccc(NC(=O)CCC(=O)N2CC(C)Oc3ccc(C)cc32)cc1` (configuration not stated): the Potency result was “inactive”.
Same read-out and setting: the result for `CCOC(=O)c1ccc(N2C(=O)CC(N(C)Cc3ccccc3)C2=O)cc1` (configuration not stated) reads 2.82 µM (active).
Same read-out and setting: then `CCOC(=O)c1cc(-c2ccccc2)n(CCC(=O)Nc2ccccc2CC)c1C`, with “inactive”; and `O=C(CCCn1c(=O)c2cccn2c2cccnc21)NCc1ccc(F)cc1`, with “inactive”.
For `C=CCNc1nc(C)nc(OC)n1`, the Potency result is “inactive”.
Same read-out and setting: then `CCS(=O)(=O)c1ncc(N(Cc2ccc(F)cc2)Cc2ccco2)c(C(=O)Nc2cc(C)ccc2C)n1`, with “inactive”; and `CCOC(=O)c1ccc(NC(=O)Cn2cc(S(=O)(=O)Cc3ccccc3F)c3ccccc32)cc1`, with “inactive”; and `CSc1oc(-c2cccs2)nc1S(=O)(=O)c1ccc(Br)cc1`, with “inactive”.
On the same count and under the same terms, the result for `CCN(c1ccc(Cl)cc1)S(=O)(=O)c1nnc(NC(=O)c2ccco2)s1` reads “inactive”.
On the same count and under the same terms, then `C[C@H]1NS(=O)(=O)c2cc(Cl)ccc2O[C@@H]1c1ccccc1`, with “inactive”; and `CC(C)C1C(=O)N(Cc2cn(CCC3OCCO3)nn2)CCS(=O)(=O)N1Cc1ccc(-c2ccccc2C(F)(F)F)cc1` (configuration not stated), with 35.5 µM (active).
With `CCS(=O)(=O)N1CCc2cc(C(=O)N3CCN(c4ccccc4OC)CC3)ccc21`, the Potency result was “inactive”.
In the case of `Cc1cc(/C=N/NC(N)=O)c(C)n1C1CCCCC1`, the Potency result was “inactive”.
As for `COc1ccc(-c2cn3nc(N4CCCC(C(=O)NCCCOC(C)C)C4)sc3n2)cc1` (configuration not stated), the Potency entry was “inactive”.
Consider `COc1cc(Nc2nc(-c3ccc(OC)c(OC)c3)nc3ccccc23)cc(OC)c1`, for which the Potency result was “inactive”.
Take `O=C(COc1ccc(Cl)cc1)N(Cc1ccco1)Cc1ccco1`: the Potency entry is “inactive”.
For the molecule `C=CCNc1nc(N)c([N+](=O)[O-])c(NC2CCCCC2)n1`, the Potency was 7.08 µM (active).
Regarding `CC(C)(C)NC(=O)Cn1cnc2cc([N+](=O)[O-])ccc2c1=O`, the Potency result was “inactive”.
Consider `c1ccc(Nc2n[nH]nc2-c2ccccc2)cc1`, for which the Potency was 12.6 µM (active).
Still for that read-out and setting: the result for `NC(=O)Nc1ccc(C(=O)OCC(=O)NC2CCCc3ccccc32)cc1` (configuration not stated) reads “inactive”; that for `Cc1ccc(-n2ncc3c(Nc4cccc(C(=O)O)c4)ncnc32)cc1`, “inactive”.
The same measure, in the same setting: then `Cc1cccc(N2CCN(C3=C(c4ccccc4)C(=O)c4ccccc43)CC2)c1C`, with “inactive”; and `COCCNc1cc(-c2ccccc2)nc2cc(-c3cccc(F)c3)nn12`, with 3.16 µM (active).
Same read-out and setting: the result for `CN1CCN(C(CNC(=O)c2ccccc2F)c2ccc3c(c2)OCO3)CC1` (configuration not stated) reads “inactive”; that for `CCOC(=O)c1ccc(NC(=O)Cn2c(=O)cc(C)c3c(C)nn(-c4cccc(F)c4)c32)cc1`, “inactive”.
For the molecule `CCOC(=O)c1ccc(NC(=O)c2c(NCc3cccc(OC)c3)sc3c2CCC3)cc1`, the Potency entry was “inactive”.
Still for that read-out and setting: then `O=c1[nH]snc1-c1c(Cl)cccc1Cl`, with 17.8 µM (active).
Still for that read-out and setting: then `Cc1cccc(C)c1NC(=O)CNC(=O)c1c(C)nn(-c2ccccc2)c1C`, with “inactive”; and `CC(C)OCCCn1c(SCC(=O)c2ccccc2)nc2c(sc3ccccc32)c1=O`, with “inactive”; and `Cc1ccc(NC(=O)c2sc3nc(N)c(C#N)cc3c2N)cc1`, with “inactive”.
Take `CCc1ccc(Nc2n[n+](-c3ccccc3)c(-c3cccc(Cl)c3Cl)s2)cc1`: the Potency is 35.5 µM (active).
Same read-out and setting: the result for `Cc1cccc(NC(=O)c2ccc(F)c(S(=O)(=O)N(C)C3CCCCC3)c2)c1` reads “inactive”.
Still for that read-out and setting: the result for `COc1ccccc1-c1cc2nc(NCc3cccc(Cl)c3)ccn2n1` reads 17.8 µM (active); that for `CCc1ccc(C2CC(=O)c3c([nH]c(C(=O)OCc4ccc(C)cc4)c3C)C2)cc1` (configuration not stated), “inactive”; that for `CCOc1cccc(CC(=O)N2CCc3c([nH]c4ccccc34)C2c2ccc(OC)cc2)c1OCC` (configuration not stated), “inactive”.
On the same count and under the same terms, the result for `Cc1ccc(S(=O)(=O)N2CCc3cc(C(=O)Nc4ccc(Cl)cc4C)ccc32)cc1` reads “inactive”; that for `CCc1cc2c(cc3c(=O)n(CC(=O)NCCc4ccc(OC)c(OC)c4)ncn32)s1`, “inactive”.
Regarding `CCn1c(=O)c2cc(C(=O)Nc3cccc(C(C)=O)c3)sc2c2ccccc21`, the Potency entry was “inactive”.
Still for that read-out and setting: then `COc1ccc2c(c1)CC[C@@H]1[C@@H]2CC[C@]2(C)C(=O)CC[C@@H]12`, with 12.6 µM (active); and `COc1ccc(-c2ccc(C(=O)NCCN3CCOCC3)c3occc23)c(C)c1`, with “inactive”; and `COc1ccc(CNC(=O)CCc2c(C)nn(-c3ccc(N4CCCC4)nn3)c2C)cc1`, with “inactive”.
Still for that read-out and setting: the result for `CCC(=O)c1ccc(N2CCN(C(=O)c3cc([N+](=O)[O-])ccc3F)CC2)c(F)c1` reads 12.6 µM (active); that for `COc1ccc(CNC(=O)C2CC(c3ccc(C(F)(F)F)cc3)=NO2)cc1` (configuration not stated), “inactive”.
Same read-out and setting: then `COc1ccc(NC(=O)CSc2ncnc3[nH]ncc23)cc1`, with “inactive”; and `Cc1ccc(CSc2nc3cccnc3n2Cc2ccc(C(=O)NC3CC3)cc2)cc1`, with “inactive”; and `COc1ccc(CCN2C(=O)c3oc4cc(C)cc(C)c4c(=O)c3C2c2ccccc2F)cc1OC` (configuration not stated), with “inactive”.
In the case of `CC1Cc2ccccc2N1C(=O)CSc1nnc(C2CC2)n1C` (configuration not stated), the growth rescue (activation) is 1.9% [at 9.22 µM] (inactive).
With `COc1ccccc1CNC(=O)Cn1nc(C)c2nn(-c3ccc(Cl)cc3)c(C)c2c1=O`, the Potency entry was “inactive”.
Turning to `CCCCN(C)CCCNC(=O)CN1N=C(c2ccc(OC)cc2)CCC1=O`, the Potency entry was “inactive”.
As for `CCCC(=O)Nc1ccccc1N1CCN(C(=O)c2ccccc2)CC1`, the Potency result is “inactive”.
For the molecule `O=C1OC(OC(=O)c2ccccc2Br)C(N2CCOCC2)=C1Cl` (configuration not stated), the Potency entry is “inactive”.
The same measure, in the same setting: then `Brc1ccc2c(c1)NC(c1cccnc1)=NC(c1ccccc1)=N2`, with 35.5 µM (active); and `Cc1c(C(=O)N2CCCC2)oc2c1-c1nn(CC(=O)NCc3ccc(OC(C)C)cc3)cc1CC2`, with 20 µM (active).
Still for that read-out and setting: the result for `C=CCn1c(-c2ccc3[nH]c(C)c(C)c3c2)n[nH]c1=S` reads “inactive”; that for `O=C(Oc1ccc(Br)cc1C(=S)N1CCOCC1)c1cccc([N+](=O)[O-])c1`, “inactive”; that for `CCOC(=O)c1ccc(NC(=O)c2nc(SCc3ccc(F)cc3)ncc2Cl)cc1`, “inactive”.
In the case of `Cc1ccc(-c2nc(COC(=O)c3c(C)noc3C)cs2)cc1`, the Potency entry is “inactive”.
As for `CCOC(=O)C1C(=O)NC(N2CCN(c3ccccc3)CC2)=NC1c1ccco1` (configuration not stated), the Potency result is “inactive”.
As for `NS(=O)(=O)c1ccc(CCNC(=O)CCCCCn2c(=O)[nH]c3ccccc3c2=O)cc1`, the Potency result was “inactive”.
As to `CC(C)C1CC2=C(C(=O)OC(C)(C)O2)C(c2ccc(F)cc2)O1` (configuration not stated), the Potency result is “inactive”.
Same read-out and setting: the result for `C=CCNc1nc(Nc2ccc(Cl)cc2)nc(OC)n1` reads 35.5 µM (active); that for `COc1ccc2c(CC(=O)NNC(=O)c3ccccc3F)coc2c1`, “inactive”.
As for `Cc1nc2ccccn2c(=O)c1NC(=O)c1c(F)cccc1F`, the Potency entry is “inactive”.
The same measure, in the same setting: the result for `CCOc1ccccc1CNC(=O)c1ccc2c(c1)nc1n2CCC(C)C1` (configuration not stated) reads “inactive”.
